Measurements published in PubChem BioAssay AID1159580 (chemical genetic matrix, 2015).
The campaign covered roughly 5,500 compounds. About 2,000 (36%) were called active. Not shown: some 18% with an inconclusive outcome. Cut-off read from the data, not from the text of the source: active = normalized growth mostly below about 0.91 (no sharp cut-off); inconclusive = no clear call, values can overlap the other calls; inactive = mostly above about 0.92. This is one part of the list.

Experiment: chemical genetic growth profiling, strain panel (AID 1159580);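 note: tested at 20 µM; growth read once vehicle control cultures reached saturation at 30 °C; 1 = growth at the plate median or of vehicle wells; lower values mean less growth of the strain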
Details: S. cerevisiae deletion strains, growth OD
[1] = locus YDL101C, strain DUN1, active compounds read low
[2] = locus YHR030C, strain SLT2, active compounds read low
[3] = locus YHR079C, strain IRE1, active compounds read low
[4] = locus YJL095W, strain BCK1, active compounds read low
[5] = locus YJR066W, strain TOR1, active compounds read low
[6] = locus YLR113W, strain HOG1, active compounds read low
[7] = locus YNL183C, strain NPR1, active compounds read low
[8] = locus YOR231W, strain MKK1, active compounds read low
[9] = locus YPL256C, strain CLN2, active compounds read low
[10] = locus YJR075W, strain HOC1, active compounds read low
[11] = locus YMR263W, strain SAP30, active compounds read low
[12] = locus YNL153C, strain GIM3, active compounds read low
[13] = locus YNL322C, strain KRE1, active compounds read low
[14] = locus YPL241C, strain CIN2, active compounds read low

Measured: normalized growth

Cc1c(-c2ccnn2C(=O)c2ccco2)cnn1-c1ccccc1
inactive: locus YAR019C, strain CDC15, active compounds read low 0.954 | locus YBL105C, strain PKC1, active compounds read low 0.957 | locus YBR135W, strain CKS1, active compounds read low 0.958 | locus YBR136W, strain MEC1, active compounds read low 0.954 | locus YBR160W, strain CDC28, active compounds read low 0.957 | locus YDL017W, strain CDC7, active compounds read low 0.964 | locus YDL028C, strain MPS1, active compounds read low 0.93 | [1] 0.978 | locus YDL108W, strain KIN28, active compounds read low 0.954 | locus YDL132W, strain cdc53, active compounds read low 0.953 | locus YDL214C, strain PRR2, active compounds read low 0.904 | locus YDR052C, strain DBF4, active compounds read low 0.982 | locus YDR054C, strain cdc34, active compounds read low 0.952 | locus YDR226W, strain ADK1, active compounds read low 0.953 | locus YDR477W, strain SNF1, active compounds read low 0.861 | locus YER123W, strain YCK3, active compounds read low 0.925 | locus YER133W, strain GLC7, active compounds read low 0.915 | locus YFL009W, strain cdc4, active compounds read low 0.936 | locus YFL029C, strain CAK1, active compounds read low 0.954 | locus YFR003C, strain YPI1, active compounds read low 0.959 | locus YFR019W, strain FAB1, active compounds read low 0.945 | locus YFR028C, strain CDC14, active compounds read low 0.94 | locus YGR040W, strain KSS1, active compounds read low 0.872 | locus YGR052W, strain FMP48, active compounds read low 0.966 | locus YGR092W, strain DBF2, active compounds read low 0.917 | [3] 0.909 | locus YHR082C, strain KSP1, active compounds read low 0.953 | locus YHR205W, strain SCH9, active compounds read low 0.909 | locus YIL147C, strain SLN1, active compounds read low 0.958 | [4] 0.842 | locus YJL128C, strain PBS2, active compounds read low 0.908 | locus YJL157C, strain FAR1, active compounds read low 0.916 | locus YJR016C, strain ILV3, active compounds read low 0.962 | locus YJR066W, strain TOR1 (second series), active compounds read low 0.828 | [5] 0.89 | locus YKL048C, strain ELM1, active compounds read low 0.972 | locus YKL067W, strain YNK1, active compounds read low 0.908 | locus YKL101W, strain HSL1, active compounds read low 0.894 | locus YKL193C, strain SDS22, active compounds read low 0.959 | locus YKL203C, strain TOR2, active compounds read low 0.965 | locus YLR133W, strain CKI1, active compounds read low 0.917 | locus YLR403W, strain SFP1, active compounds read low 0.873 | locus YML070W, strain DAK1, active compounds read low 0.895 | locus YMR001C, strain CDC5, active compounds read low 0.953 | locus YMR205C, strain PFK2 (second series), active compounds read low 0.939 | locus YMR277W, strain FCP1, active compounds read low 0.938 | locus YNL006W, strain LST8, active compounds read low 0.953 | locus YNL020C, strain ARK1, active compounds read low 0.931 | locus YNL161W, strain CBK1, active compounds read low 0.974 | [7] 0.953 | locus YNL207W, strain RIO2, active compounds read low 0.958 | locus YNL222W, strain SSU72, active compounds read low 0.943 | locus YNL307C, strain MCK1 (second series), active compounds read low 0.894 | locus YOL078W, strain AVO1, active compounds read low 0.958 | locus YOL136C, strain PFK27, active compounds read low 0.898 | locus YOR061W, strain CKA2, active compounds read low 0.909 | locus YOR119C, strain RIO1, active compounds read low 0.919 | [8] 0.885 | locus YOR329C, strain SCD5, active compounds read low 0.974 | locus YPL031C, strain PHO85, active compounds read low 0.858 | locus YPL153C, strain RAD53, active compounds read low 0.873 | locus YPL204W, strain HRR25, active compounds read low 0.851 | locus YPL209C, strain IPL1, active compounds read low 0.969 | locus YPR025C, strain CCL1, active compounds read low 0.957 | locus YPR106W, strain ISR1, active compounds read low 0.957 | locus YPR111W, strain DBF20, active compounds read low 0.917 | strain NNK1, active compounds read low 0.964 | strain TSCII, active compounds read low 0.94
active: [2] 0.739 | [6] 0.799 | [9] 0.825

C[C@@H]1O[C@H](C[N+](C)(C)C)CS1
inactive: locus YAL040C, strain CLN3, active compounds read low 1.02 | locus YCL061C, strain MRC1 (second series), active compounds read low 1.01 | locus YDR363W, strain ESC2, active compounds read low 1.03 | locus YER002W, strain NOP16, active compounds read low 0.997 | [10] 1.02 | [11] 1.01 | [12] 1.01 | locus YNL175C, strain NOP13, active compounds read low 1.01 | locus YNL197C, strain WHI3, active compounds read low 1.01 | locus YNL224C, strain SQS1, active compounds read low 0.993 | [13] 1.02 | locus YOR083W, strain WHI5 (second series), active compounds read low 1.05 | [14] 1.01

CC(C)(CO)[C@@H](O)C(=O)NCCCO
inactive: [2] 1.09 | [3] 0.97 | [4] 1.01 | [5] 0.936 | [6] 0.968 | [7] 0.932 | [8] 0.998 | [9] 0.988

c1ccc(-c2cc3c(nn2)CCc2nonc2-3)cc1
inactive: locus YAL013W, strain DEP1, active compounds read low 0.979 | locus YBR229C, strain ROT2, active compounds read low 0.984 | [1] 0.992 | locus YDL134C, strain PPH21, active compounds read low 0.985 | locus YDR150W, strain NUM1, active compounds read low 1.01 | locus YEL061C, strain CIN8, active compounds read low 0.985 | locus YGR078C, strain PAC10, active compounds read low 0.992 | [2] 0.784 | locus YHR087W, strain rtc3, active compounds read low 1.01 | locus YJL187C, strain SWE1, active compounds read low 0.975 | locus YJR043C, strain POL32, active compounds read low 0.984 | [10] 0.966 | locus YLR039C, strain RIC1, active compounds read low 1.04 | locus YLR058C, strain SHM2 (second series), active compounds read low 0.978 | locus YLR085C, strain ARP6, active compounds read low 0.886 | locus YLR262C, strain YPT6, active compounds read low 1.02 | locus YML094W, strain GIM5, active compounds read low 1.04 | locus YMR219W, strain ESC1, active compounds read low 0.985 | [11] 0.958 | [12] 0.99 | locus YNL298W, strain CLA4 (second series), active compounds read low 0.965 | [13] 0.987 | locus YNR030W, strain Alg12, active compounds read low 0.986 | locus YPL055C, strain LGE1, active compounds read low 1.09 | [14] 0.988 | locus YPR135W, strain CTF4, active compounds read low 0.988
